Data as given in PubChem BioAssay AID878 (University of Pittsburgh Molecular Library Screening Center, 2007).
The campaign covered roughly 200,000 compounds. About 65 (0.03%) were called active.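 How the source made its calls: active means activation of at least 50% relative to the plate's high and low controls in the primary single-dose screen; inactive means activation below 50%.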 The entries come from a sample that favours actives as a whole.

Test: compounds producing H2O2 with reducing agent – biochemical, NIH compound library profiling, artefact control for MLSCN library redox annotation, primary screen (AID 878);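 further: compound incubated with DTT at 0.8 mM final as the reducing agent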
Conditions: DTT-dependent redox cycling H2O2, phenol red/HRP absorbance; at 10 µM; hits give high values; 100% = 100 µM peroxide control, 0% = buffer
For `O=C(c1cccs1)n1nc(NCc2ccccc2)nc1NCc1ccccc1`, the activation was -0.21% (inactive). With `CCN(CC)CCCNC(=O)Cn1cnc2sc(C)c(S(=O)(=O)N3CCN(c4ncccn4)CC3)c2c1=O` the activation was -0.75% (inactive). With `COc1ccccc1C(=O)Nc1ccc(OCc2nnc3c4ccccc4c(C)nn23)cc1` the activation was -0.13% (inactive). For `Cc1ccc(C)c(OCC(=O)N2CCN(C(=O)c3ccco3)CC2)c1`, the activation was -0.33% (inactive). For `O=C(N/N=C1\CCSC1)c1cc(Cl)ccc1O`, the activation was -0.43% (inactive). In the case of `CCOCCCNC(=O)C(=O)NCCCOCC`, the activation is reported as -0.48% (inactive). In the case of `CCOC(=O)c1c(C)[nH]c2c1-c1ccccc1C(=O)C2=O`, the activation is reported as 89.8% (active). With `Cc1ccccc1-n1nnnc1SCCCC(=O)c1ccc(F)cc1` the activation was 0.87% (inactive). For `CCOC(=O)C1(Cc2ccccc2C(F)(F)F)CCN(C(=O)c2cc(C)n(C)n2)CC1`, the activation was -0.12% (inactive). For `COc1cc(CC(=O)N/N=C/c2ccccc2)c([N+](=O)[O-])cc1OC`, the activation was -0.77% (inactive). In the case of `COc1ccc(/C=C(\C#N)C(=O)ONC2=NCCCCC2)cc1`, the activation is reported as -1.95% (inactive). With `Cc1cc(CNCc2c(C(=O)N(C)Cc3ccccc3)nc3ccccn23)nn1C` the activation was -1.78% (inactive). In the case of `COc1ccc(CC(=O)N2N=C(C)CC2(O)C(F)(F)F)cc1` (configuration not stated), the activation is reported as -0.18% (inactive). With `CCc1c(O)cc2n(c1=O)-c1ccccc1C2(C)C` the activation was 0.55% (inactive). In the case of `O=C(CSc1nc2ccccc2[nH]1)Nc1nc(-c2ccccc2)c(-c2ccccc2)o1`, the activation is reported as 0.41% (inactive). In the case of `O=C(/C=C/Sc1ncn[nH]1)c1ccc(Cl)cc1`, the activation is reported as 1.23% (inactive). With `N#Cc1c(NC(=O)c2ccc(N3CCOCC3)c([N+](=O)[O-])c2)sc2c1CCCC2` the activation was 0.09% (inactive). With `Cc1ccc(OCC(=O)OC(C)CN(C)Cc2ccccc2)cc1` (configuration not stated) the activation was -0.15% (inactive). With `COc1ccc(CS(=O)/C(Cl)=C(/Cl)C(=O)Nc2ccc(OC)nc2)cc1` (configuration not stated) the activation was 0.27% (inactive). In the case of `COC(=O)c1ccccc1NC(=O)C1CC(=O)N(c2ccc(OC)cc2)C1` (configuration not stated), the activation is reported as -0.76% (inactive). In the case of `O=C(CSc1ncn[nH]1)NCc1ccc2c(c1)OCO2`, the activation is reported as -2.24% (inactive). For `CCOC(=O)Nc1ccc(S(=O)(=O)N(C)C(C)C)cc1`, the activation was 0.17% (inactive). In the case of `CO/N=C/CC(=O)c1ccc(OC)cc1`, the activation is reported as -0.35% (inactive). With `O=C(NNC(=O)C1CCN(c2ncccn2)CC1)c1ccccc1` the activation was 3.9% (inactive). With `CCC(O)C1CCN(Cc2cn(-c3ccc(OC)cc3)nc2-c2cccc(F)c2)CC1` (configuration not stated) the activation was -1.12% (inactive). For `Cc1cc(C)cc(N(CC(=O)N2CC=C(c3ccccc3)CC2)S(=O)(=O)c2c(C)noc2C)c1`, the activation was -1.64% (inactive). For `COCCn1c(C)cc(C(=O)COC(=O)/C=C/c2cccc(OC)c2)c1C`, the activation was 0.06% (inactive). With `O=C(NCCCn1ccnc1)C(=O)c1cn(CC(=O)N2CCCCCC2)c2ccccc12` the activation was -0.37% (inactive). In the case of `COc1ccc(CCNC(=O)C(=O)NCc2ccccc2C)cc1OC`, the activation is reported as -0.24% (inactive). In the case of `C=CCn1c(COc2ccc(F)cc2)nnc1SCC(=O)Nc1cccc(S(N)(=O)=O)c1`, the activation is reported as -0.73% (inactive). For `Cc1ccc(-c2cc(=O)c3ccc(Cl)cc3[nH]2)cc1`, the activation was -1.26% (inactive). With `COc1ccc(N2CCN(C(=O)COc3ccc4c(C)cc(=O)oc4c3)CC2)cc1` the activation was -0.38% (inactive). In the case of `CCOC(=O)c1c(N)nn(C(=O)c2ccccc2)c1-c1ccccc1`, the activation is reported as -2.05% (inactive). For `CN(C)/C=C(/C(=O)c1ccc(F)cc1)S(=O)(=O)c1ccc(F)cc1`, the activation was -0.68% (inactive). With `CCc1cccc(C)c1NC(=O)COC(=O)Cc1ccsc1` the activation was -0.34% (inactive). With `Cc1c(NC(=S)NCc2ccc(F)cc2)cccc1[N+](=O)[O-]` the activation was 0.02% (inactive). With `COC(=O)c1c(NC(=O)CN2CCN(S(=O)(=O)c3ccccc3[N+](=O)[O-])CC2)sc2c1CCC(C)C2` (configuration not stated) the activation was 0.62% (inactive). For `CCOc1ccc(N(CC(=O)NC2CCCCCC2)S(=O)(=O)c2c(C)[nH]c(=O)[nH]c2=O)cc1`, the activation was -0.79% (inactive). In the case of `CC(C)(C)C(=O)N(Cc1ccccc1)c1ccccn1`, the activation is reported as -0.82% (inactive). In the case of `C=CCN(Cc1nc(-c2cc(OC)c3c(c2)OCO3)oc1C)C1CCS(=O)(=O)C1` (configuration not stated), the activation is reported as -0.18% (inactive). With `CN(/C(=N/S(=O)(=O)c1cccs1)c1ccccc1)c1ccc(O)cc1` the activation was -0.71% (inactive). For `O=C(Nc1cccc(C(F)(F)F)c1)c1ccc(N2CCNCC2)c([N+](=O)[O-])c1`, the activation was 2.54% (inactive). With `CCC1=NN(C(=O)Cc2ccc([N+](=O)[O-])cc2)C(O)(c2ccc(Br)cc2)C1` (configuration not stated) the activation was 0.2% (inactive). In the case of `Cc1cc(NC(=O)CSc2nc3c(cc2C#N)CCCCC3)no1`, the activation is reported as -0.92% (inactive). For `COc1ccc(C2=NN(c3ccccc3)C(c3cccs3)C2)cc1` (configuration not stated), the activation was 0.96% (inactive). With `Cc1ccc(C(=O)NC(C)c2ccccc2)cc1Br` (configuration not stated) the activation was -0.27% (inactive). With `CC(CC(=O)O)CC(=O)NNC(=O)c1cccc(Br)c1` (configuration not stated) the activation was 0.78% (inactive). With `Cc1nn(CC(=O)NCc2ccccn2)c(C)c1[N+](=O)[O-]` the activation was 0.55% (inactive). In the case of `CCOC(=O)C1=C(CN2CCCCCC2)NC(=O)NC1c1cccc([N+](=O)[O-])c1` (configuration not stated), the activation is reported as -10.2% (inactive). In the case of `CSc1ccc(/C=N\NC(=O)CC(=O)NC(C)C)cc1`, the activation is reported as -0.35% (inactive). With `CCc1nnc(NC(=O)C2CC(=O)N(c3ccc4c(c3)OCCO4)C2)s1` (configuration not stated) the activation was 0.21% (inactive). With `Cc1cccc(OC(=O)c2sc3ncn(C)c(=O)c3c2C)c1` the activation was 0.69% (inactive). In the case of `O=C(CNC(=O)c1cc(=O)[nH]c2ccccc12)Nc1ccc(F)c(F)c1`, the activation is reported as 0.25% (inactive). For `COC(=O)NNC1=CC(=O)CC(C)(C)C1`, the activation was 0.51% (inactive). For `Cc1ccc(S(=O)(=O)C2C(=O)NC3(C)CC2c2ccccc2O3)cc1` (configuration not stated), the activation was 0.78% (inactive). For `CCN(CC(=O)NCc1cccs1)S(=O)(=O)c1ccc(NC(C)=O)cc1`, the activation was -2.2% (inactive). For `CN(c1ccc2nc3ccccc3c(=O)n2n1)C1CCCCC1`, the activation was -0.26% (inactive). In the case of `O=C(NC1CCCCCC1)c1cccnc1Sc1ccc(Cl)cc1`, the activation is reported as -0.04% (inactive). In the case of `COc1ccc(S(=O)(=O)N/N=C\c2ccc(OC)c(COc3ccc(C)cc3[N+](=O)[O-])c2)cc1`, the activation is reported as 0.79% (inactive). For `CCOC(=O)C1CCN(S(=O)(=O)c2cc(F)ccc2OC)CC1`, the activation was -0.4% (inactive). In the case of `O=C(CN1CCCCCC1)Nc1ccc(Br)cc1Br`, the activation is reported as 0.33% (inactive). In the case of `CCOC(=O)c1c(C)[nH]c(=S)c(C#N)c1-c1ccccc1`, the activation is reported as -0.47% (inactive). For `COc1cc(/C=C/C(=O)OCC(=O)NC(=O)NCc2ccccc2)ccc1OCC#N`, the activation was -0.39% (inactive). In the case of `CCOC(=O)C1=C(c2ccc(OC)cc2)C(=O)c2ccccc2C1=O`, the activation is reported as 0.28% (inactive). For `CC(Nc1ccccc1)c1cccnc1` (configuration not stated), the activation was -1.74% (inactive). In the case of `CNc1ccc(SC#N)cc1`, the activation is reported as -1.28% (inactive). With `CCOC(=O)NC(=O)C(=CNc1cccc(OC)c1)C(=O)NC(=O)OCC` the activation was -0.29% (inactive). For `O=C(CN(C(=O)c1csnn1)c1cccc(F)c1)NCc1ccc(F)cc1`, the activation was 0.3% (inactive). For `C=C(C)CNC(=S)N/N=C/c1ccccc1OCC(=O)O`, the activation was -0.31% (inactive). In the case of `COc1ccc(NC(=O)c2ccccc2[N+](=O)[O-])cc1OC`, the activation is reported as 0.48% (inactive). In the case of `O=C(Nc1ccc(Br)cn1)c1ccc([N+](=O)[O-])o1`, the activation is reported as -1.5% (inactive). In the case of `Cc1cc(C)c(C#N)c(N2CCC(C(N)=O)CC2)n1`, the activation is reported as -1.8% (inactive). For `O=C(NN1C(=O)C2C3C=CC(C3)C2C1=O)c1ccco1` (configuration not stated), the activation was -0.88% (inactive). In the case of `COc1ccccc1CC(NC(C)=O)C(=O)NC1CCN(C(=O)Nc2ccccc2Cl)CC1` (configuration not stated), the activation is reported as -0.13% (inactive). With `CCn1c(SCC(=O)N(C)C2CCS(=O)(=O)C2)nnc1-c1cccs1` (configuration not stated) the activation was -1.15% (inactive). For `COC(=O)c1nc(NC(=O)c2ccc(C(C)(C)C)cc2)n[nH]1`, the activation was -0.33% (inactive). With `O=C(C1CCN(S(=O)(=O)c2ccc(Br)s2)CC1)N1CCN(C2CCCCC2)CC1` the activation was 0.46% (inactive). For `CSCCNCc1cn(-c2ccc(F)cc2F)nc1-c1ccccc1C`, the activation was 0.48% (inactive). For `COC(=O)Cc1ccc(OCC(=O)Nc2ccc(OC(F)(F)F)cc2)cc1`, the activation was 0.09% (inactive). In the case of `O=C1/C(=C\c2ccccc2Cl)SC(=S)N1CCC(=O)N1CCCc2ccccc21`, the activation is reported as -0.64% (inactive). In the case of `CC(C)Oc1ccc(/C=C(\NC(=O)/C=C/c2ccco2)C(=O)NCCc2nc3ccccc3[nH]2)cc1`, the activation is reported as 0.27% (inactive). In the case of `O=C(NN1C(=O)C2C3C=CC(O3)C2C1=O)c1ccccc1` (configuration not stated), the activation is reported as -0.16% (inactive). In the case of `COc1cc2c3c(c1)/C(=C1/SC(=S)NC1=O)C(=O)N3C(C)(C)C=C2C`, the activation is reported as -0.69% (inactive). With `CN(C)c1ccc(/C=N/NC(=O)c2ccc(Cn3cc(Br)cn3)o2)cc1` the activation was -0.04% (inactive). For `COCC(C)NC(=O)CSc1nc2nn(-c3ccccc3)c(=O)c-2c2n1CCCCC2` (configuration not stated), the activation was -1.27% (inactive). For `CN(C)C(=O)c1ccc2c(c1)C1C3CCC(C3)C1C(c1ccccc1)N2` (configuration not stated), the activation was -0.17% (inactive). With `N=c1n(CCc2ccccc2)c2ccccc2n1Cc1ccccc1F` the activation was -0.46% (inactive). For `COc1ccc(C2NC(=S)NC3=C2CCc2ccccc23)cc1OC` (configuration not stated), the activation was 0.96% (inactive). For `CCCn1c(N)c(C(=O)CSc2nc3ccccc3c(=O)n2-c2ccc(OC)cc2)c(=O)[nH]c1=O`, the activation was 0.00314% (inactive). For `CC(C)c1nccn1S(=O)(=O)c1cc([N+](=O)[O-])ccc1Cl`, the activation was 1.71% (inactive). For `O=c1cc(-c2ccccc2)[nH]c2cc(F)ccc12`, the activation was -0.1% (inactive). For `COc1ccccc1N1CCN(CC(=O)NCCc2ccc(S(N)(=O)=O)cc2)CC1`, the activation was 0.00253% (inactive).
